In the library only some 4.6% were active in any assay of this set; here they are far more common.
SKKanGAS inh = SKKanGAS growth inhibition. inhibition, % at 7.5 µM. AID 1662. 300,000 tested, 1.3% active. S. pyogenes SKKanGAS, kanamycin growth, BacTiter-Glo, 6 h;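 active means mean replicate score, as percent of positive control median, at least 50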;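 further: strain carries kanamycin resistance gene driven by streptokinase promoter and grows in 40 µg/ml kanamycin; loss of luminescence reflects streptokinase promoter inhibition or plain growth inhibition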
tim10-1 inh = growth inhibitors of tim10-1 mutant yeast | S. cerevisiae tim10-1 ts strain growth, BacTiter-Glo, 24 h | inhibition, % at 20 µM | 330,000 tested, 2.2% active;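 active means inhibition of at least 40%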;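 further: mutant grown at 25 °C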
PfHsp90 yeast 2 = growth inhibition of yeast expressing Plasmodium Hsp90. S. cerevisiae expressing PfHsp90, BacTiter-Glo ATP, 48 h; yeast lacking PDR1 and PDR3 efflux regulators. AID 504621. inhibition, % at 9.4 µM. 310,000 tested, 0.32% active;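 active means every replicate shows inhibition above about 80%, whatever the replicate mean, limit read from the data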
NALP3 yeast inh = blocks the NALP3 inflammasome reconstituted in yeast | Yeast reconstituted NLRP3/ASC/caspase-1, beta-gal luminescence, 24 h | 330,000 tested, 0.39% active | inhibition, % at 10 µM;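 active means inhibition of 50% or more; inactive means inhibition below 50%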
tim23-1 inh = inhibits growth of tim23-1 mutant yeast | S. cerevisiae tim23-1 growth, BacTiter-Glo luminescence, 24 h | inhibition, % at 20 µM | 330,000 tested, 1.3% active;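 active means growth inhibition of the mutant yeast at or above 50%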;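 further: temperature-sensitive mutant grown at 25 °C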
TIM10 inh = inhibits growth of TIM10 yeast strain; S. cerevisiae TIM10 strain growth, BacTiter-Glo luminescence, 24 h; inhibition, % at 10 µM; 330,000 tested, 1.4% active; AID 463195;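 active means inhibition of 40% or more at the single tested concentration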;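 further: wild-type TIM10 isogenic control strain grown at permissive 25 °C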
Of the large screens only hits and unclear results are named; the others gave an inactive call.

CCCCOc1ccc(-c2c(C#N)c(N)nc(SCC(N)=O)c2C#N)cc1	SKKanGAS inh 89.6 (no result: PfHsp90 yeast 2)
Cc1cc(C)n(S(=O)(=O)c2cc(C(=O)O)c(Cl)cc2Cl)n1	none
N#C/C(=C\c1ccc(/C=C(/C#N)c2nn(CCO)c(N)c2C#N)cc1)c1nn(CCO)c(N)c1C#N	SKKanGAS inh 66.6
CCN(CC)CCN(C(=O)c1ccc(Br)s1)c1nc2cc3c(cc2s1)OCCO3	none
Cn1cccc1/C=C(/C#N)C(N)=S	none
Cc1cccc(C)c1OCC(=O)NNC(=S)NC(=O)C1CC1	SKKanGAS inh 94.7, PfHsp90 yeast 2 104.4
CC(C)(C=O)C1=CC(=O)c2ccccc2C1=O	PfHsp90 yeast 2 105.7 (no result: SKKanGAS inh, tim10-1 inh, NALP3 yeast inh, tim23-1 inh, TIM10 inh)
CC(C)=CCc1c2c(c3occ(-c4ccc(O)c(O)c4)c(=O)c3c1O)C=CC(C)(C)O2	PfHsp90 yeast 2 102 (no result: SKKanGAS inh, tim10-1 inh, NALP3 yeast inh, tim23-1 inh, TIM10 inh)
Cc1cc(C)c2c(n1)sc1c(=O)n(CC(=O)c3ccccc3)cnc12	SKKanGAS inh 93
COc1ccc(OCC(=O)NNC(=S)NC(=O)c2ccc(Br)o2)cc1	SKKanGAS inh 71
CCCCNc1c(-c2ccc(OC)c(SC3CCCCC3)c2)nc2cc(C)ccn12	SKKanGAS inh 72.0
O=C(NNC(=O)c1cc(-c2cccc(Br)c2)nc2ccccc12)c1csc(N2CCOCC2)n1	SKKanGAS inh 56 (no result: PfHsp90 yeast 2)
O=[N+]([O-])c1ccc(O)c(/C=N/NC2=NS(=O)(=O)c3ccccc32)c1	SKKanGAS inh 59
CCn1c(SCC(=O)NNC(=S)Nc2ccc(C)cc2)nnc1-c1ccc(Cl)cc1	none
CCCCCCCCCC(=O)NNC(=O)c1c(O)c2ccccc2n(CC)c1=O	none
Fc1ccc(CSc2ncnc3sc4c(c23)CCCC4)cc1	SKKanGAS inh 77
N=c1c(-c2nc3ccccc3[nH]2)cc(C(=O)c2cccs2)nn1-c1ccccc1	SKKanGAS inh 51 (no result: PfHsp90 yeast 2)
CCOC(=O)c1nn(-c2ccccc2C)c(=O)c2c(N)scc12	none
COc1ccccc1NC(=O)C(=O)NNC(=O)COc1ccc2ccccc2c1	SKKanGAS inh 67
CCOc1ccc(C(=O)NC(=S)Nc2cccnc2)cc1	none
CN(CC(=O)Nc1ccc(C#N)cc1)Cc1ccc(Cl)cc1	none
CCOc1ccc2[nH]c3c(N4CCc5ccccc5C4)ncnc3c2c1	SKKanGAS inh 51 (no result: PfHsp90 yeast 2)
Cc1cc(/C=C2\SC(=S)N(C)C2=O)c(C)n1-c1cccc(O)c1	SKKanGAS inh 91
COc1ccccc1-c1nnc(NC(=O)c2ccc(S(=O)(=O)N(C)CC3CCCO3)cc2)o1 (centres undefined)	SKKanGAS inh 54.3
COc1ccc2oc(C(=O)NNC(=O)c3ccc(F)cc3)c(C)c2c1	none
O=C(Nc1ccccc1Cc1ccccc1)c1ccccc1NS(=O)(=O)c1ccc(Cl)s1	SKKanGAS inh 117.2
CC(=O)/C(C=Nc1noc(C)c1Br)=C(\C)O	none
c1ccc(-c2c3ccccc3nc3[nH]c4ccccc4c23)cc1	SKKanGAS inh 96.1
CN(C)CCN(Cc1cc2cc3c(cc2nc1Cl)OCO3)C(=O)c1ccco1	none
CCCCCCSc1cc(-c2nc3cnccn3c2NCc2ccccc2)ccc1OC	SKKanGAS inh 65.2
COc1ccc(/C=C/C(=O)NC(=S)NNC(=O)c2cccnc2)cc1	SKKanGAS inh 60
COc1ccc(/C=C/C(=O)NC(=S)NNC(=O)c2cccs2)cc1	SKKanGAS inh 94
Cc1ccc(C(=O)Nc2ccc(-c3csc(C)n3)cc2)cc1	none
Cc1ccc(NC(=O)c2cc(=O)[nH]c3ccccc23)cc1C	none
Oc1csc(Cc2nc(-c3ccc(-c4ccccc4)cc3)cs2)n1	none
COc1ccc(-c2nc(NC(=O)C3CC(=O)N(c4ccc5c(c4)OCCO5)C3)sc2C)cc1 (centres undefined)	SKKanGAS inh 55
CCN1C(=O)[C@H]2[C@@H](c3ccc(-c4ccc(C(C)=O)cc4)cc3)N[C@@](Cc3ccccc3)(C(=O)OC)[C@H]2C1=O	none
O=C(Nc1ccccc1)c1ccc(S(=O)(=O)N2CCCC2)cc1	none
Cc1ccc2cc(CN(Cc3cccs3)C(=O)c3ccco3)c3nnnn3c2c1C	SKKanGAS inh 63.1 (no result: PfHsp90 yeast 2)
O=C(CCNC(=O)c1ccc(Br)cc1)Nc1nccs1	none
CCc1ccc(OC(C)C(=O)Nc2ccccc2C(=O)N2CCOCC2)cc1 (centres undefined)	none
CCN1/C(=C/c2ccc3cc(C)cc(C)c3[n+]2CC)Sc2cc(C)ccc21	PfHsp90 yeast 2 102 (no result: SKKanGAS inh, tim10-1 inh, NALP3 yeast inh, tim23-1 inh, TIM10 inh)
CC/C(=C\C1CCCCC1)C(NP(=O)(c1ccccc1)c1ccccc1)c1ccccc1 (centres undefined)	SKKanGAS inh 100.9
Oc1ccc(N=Nc2ccc3ccccc3c2)cc1	PfHsp90 yeast 2 107.8
Cc1[nH]n(-c2cccc3ccccc23)c(=O)c1/C=N/NC(=O)c1cccc([N+](=O)[O-])c1	SKKanGAS inh 53
Cc1nn(C)c(C(=O)NN)c1Cl	none
Cc1ccccc1OCC(=O)NNC(=S)NC(=O)c1ccco1	SKKanGAS inh 114.6, PfHsp90 yeast 2 inconclusive
Cn1nc(-c2ccccn2)nc2c(=O)n(C)c(=O)nc1-2	SKKanGAS inh 52.2
COCCN(CC(=O)Nc1cccc(C)c1C)C(=O)c1ccc(-n2cccn2)cc1	none (no result: SKKanGAS inh)
O=C(CSc1nnc(NC(=O)c2ccccc2[N+](=O)[O-])s1)NC1CCCC1	SKKanGAS inh 51.5 (no result: PfHsp90 yeast 2)
COc1cc2c(c(NC(C)=O)c1)N(C(C)=O)CCC2	none (no result: SKKanGAS inh, tim10-1 inh, NALP3 yeast inh, tim23-1 inh, TIM10 inh)
O=C(Nc1ccc(Nc2ccccc2)cc1)c1ccc(Cl)cc1Cl	none (no result: PfHsp90 yeast 2)
CC(=O)C1=C(C)N2CCN=C2S1	none
Cc1c(-c2nc3ccccc3[nH]2)cnn1C	none (no result: SKKanGAS inh)
COc1cccc(Nc2c3c(nc4c(-c5ccccc5)c(C)nn24)CCC3)c1	SKKanGAS inh 77.8
CCOc1ccc(NC(=O)CSc2nnc(Cc3ccccc3)c(=O)n2N)cc1	SKKanGAS inh 54.8
C=CCn1cnc2c(nnn2Cc2ccc(F)cc2)c1=O	none
COc1ccc(/C=C/C(=O)NC(=S)NNC(=O)c2cnccn2)cc1	SKKanGAS inh 80, PfHsp90 yeast 2 97
O=C(C=Cc1cccc(O)c1)c1ccccc1O	PfHsp90 yeast 2 104.0 (no result: SKKanGAS inh, tim10-1 inh, NALP3 yeast inh, tim23-1 inh, TIM10 inh)
CC(C)Oc1cccc(C(=O)NC(=S)N2CCN(c3ccc(C(F)(F)F)cc3[N+](=O)[O-])CC2)c1	SKKanGAS inh 97 (no result: PfHsp90 yeast 2)
Cc1cccc(-c2ocnc2C(=O)N2CCN(C(=O)c3cccs3)CC2)c1	none
CCC(NC(=O)Nc1nnc(C(F)(F)F)s1)(C(F)(F)F)C(F)(F)F	SKKanGAS inh 117.8
N=C1C2=C3Sc4ccccc4N3CCCC2=NN1c1cccc(S(=O)(=O)O)c1	none

Screening results from PubChem.
